Results on 25 molecules are retold here after the supplement of paper PMC9492666.

What all share (conditions): 72 h
The test system of test [1] is HCC1937. Nature of the test: relative cell viability, compound alone, vs DMSO (fraction of DMSO control); higher = less growth inhibition.
Test [2] relates to MDA-MB-231. The test is described as above.
Test [3] concerns HCC1937. Nature of the test: relative cell viability, compound + RSL3, vs DMSO (fraction of DMSO control); higher = less growth inhibition.
For test [4], the system named is MDA-MB-231. Described as above.

Counter-ions that a name gives are not always drawn.
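For relative cell viability, compound + RSL3, vs DMSO in this document: breast cancer cell viability read out with the CCK-8 kit after co-treatment of each compound with the ferroptosis inducer RSL3.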
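For relative cell viability, compound alone, vs DMSO in this document: viability read out with the CCK-8 kit in 96-well plates, screening a set of 303 compounds acting on lipid metabolism targets.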

As to `c1cc(-c2cnn3cc(-c4ccc(OCCN5CCCCC5)cc4)cnc23)ccn1` [Dorsomorphin dihydrochloride], the relative cell viability in the test on HCC1937 [1] came out at 0.138; in the test on MDA-MB-231 [2] it was 0.301.

Turning to `CCCCC[C@H](O)CC(=O)CCc1ccc(O)c(OC)c1` [6-Gingerol] + COC(=O)c1ccc([C@H]2c3[nH]c4ccccc4c3C[C@H](C(=O)OC)N2C(=O)CCl)cc1 [RSL3], the relative cell viability was determined as 0.298 in the test with HCC1937 [3] and 0.483 with MDA-MB-231 [4].

For the molecule `O=C(c1ccc(NS(=O)(=O)c2cccc3cccnc23)cc1)N1CCN(CC2CC2)CC1` [Mitapivat], the figures for the relative cell viability in the test on HCC1937 [1] and with MDA-MB-231 [2] were 0.95 and 0.935, respectively.

Take `C[C@H](CCCC(C)(C)O)[C@H]1CC[C@H]2[C@@H]3CC=C4C[C@@H](O)CC[C@]4(C)[C@H]3CC[C@]12C` [25-Hydroxycholesterol]: the relative cell viability amounted to 0.982 in the test with HCC1937 [1] and 0.89 with MDA-MB-231 [2].

With `O=C(NCCS(=O)(=O)c1ccc(C(F)(F)F)cn1)c1ccc(Cl)cc1` + COC(=O)c1ccc([C@H]2c3[nH]c4ccccc4c3C[C@H](C(=O)OC)N2C(=O)CCl)cc1 [RSL3], the relative cell viability in the test with HCC1937 [3] amounted to 0.362; with MDA-MB-231 [4], 0.525.

For `O=C(Nc1cccnc1)N1CCC(Cc2cccc(Oc3ccc(C(F)(F)F)cn3)c2)CC1` + COC(=O)c1ccc([C@H]2c3[nH]c4ccccc4c3C[C@H](C(=O)OC)N2C(=O)CCl)cc1 [RSL3], the values for the relative cell viability with HCC1937 [3] and with MDA-MB-231 [4] were 0.727 and 0.644, respectively.

Turning to `CC[C@H]1[C@@H](O)[C@@H]2[C@H](CC[C@]3(C)[C@@H]([C@H](C)CCC(=O)O)CC[C@@H]23)[C@@]2(C)CC[C@@H](O)C[C@@H]12` [Obeticholic Acid], the results for the relative cell viability in the test on HCC1937 [1] and with MDA-MB-231 [2] were 0.901 and 0.856, respectively.

As to `CCCc1cc(-c2nc(-c3ccc(NS(C)(=O)=O)cc3)cs2)ccn1` + COC(=O)c1ccc([C@H]2c3[nH]c4ccccc4c3C[C@H](C(=O)OC)N2C(=O)CCl)cc1 [RSL3], the relative cell viability stood at 0.322 in the test with HCC1937 [3] and 0.551 in the test on MDA-MB-231 [4].

With `O=C(OC(C(F)(F)F)C(F)(F)F)N1CCN(Cc2ccc(C(F)(F)F)cc2N2CCCC2)CC1`, the relative cell viability was 0.999 in the test on HCC1937 [1] and 1.01 with MDA-MB-231 [2].

For the molecule `CCCCCCCCCc1ccc(B(O)O)cc1` [4-Nonylphenylboronic acid], the relative cell viability was 1.01 in the test with HCC1937 [1] and 1.08 in the test with MDA-MB-231 [2].

Consider `COc1ccc2c(=O)c(-c3ccccc3)coc2c1` [7-Methoxyisoflavone], for which the values for the relative cell viability in the test with HCC1937 [1] and with MDA-MB-231 [2] were 0.594 and 0.859, respectively.

With `CCN(CC)Cc1ccc(C(=O)N(CCc2ccccc2OC)[C@@H]2CCNC2)cc1` + COC(=O)c1ccc([C@H]2c3[nH]c4ccccc4c3C[C@H](C(=O)OC)N2C(=O)CCl)cc1 [RSL3], the relative cell viability with HCC1937 [3] amounted to 0.666; in the test with MDA-MB-231 [4], 0.784.

On to `CCC(CC)CC1(C(=O)Nc2ccccc2SC(=O)C(C)C)CCCCC1` [Dalcetrapib] + COC(=O)c1ccc([C@H]2c3[nH]c4ccccc4c3C[C@H](C(=O)OC)N2C(=O)CCl)cc1 [RSL3], for which the relative cell viability with HCC1937 [3] is 0.654; in the test on MDA-MB-231 [4], 0.684.

Consider `O=C(O)c1ccnc(N2CC(O)(c3ccc(OCc4c(-c5c(Cl)cccc5Cl)noc4C4CC4)cc3Cl)C2)c1` [Cilofexor] + COC(=O)c1ccc([C@H]2c3[nH]c4ccccc4c3C[C@H](C(=O)OC)N2C(=O)CCl)cc1 [RSL3], for which the relative cell viability was 0.368 with HCC1937 [3] and 0.568 in the test with MDA-MB-231 [4].

Regarding `COc1cccc(-n2c(=O)[nH]c3cc(Cl)n(-c4ccc(-c5cccc(OC)c5O)cc4)c3c2=O)c1` + COC(=O)c1ccc([C@H]2c3[nH]c4ccccc4c3C[C@H](C(=O)OC)N2C(=O)CCl)cc1 [RSL3], the results for the relative cell viability with HCC1937 [3] and in the test with MDA-MB-231 [4] were 0.395 and 0.572, respectively.

In the case of `Oc1ccc2c(c1)OCO2` [Sesamol], the relative cell viability in the test with HCC1937 [1] turned out to be 0.804; with MDA-MB-231 [2] it was 0.831.

As for `COc1ccc(-c2coc3cc(O)cc(O)c3c2=O)cc1` [Biochanin A] + COC(=O)c1ccc([C@H]2c3[nH]c4ccccc4c3C[C@H](C(=O)OC)N2C(=O)CCl)cc1 [RSL3], the relative cell viability with HCC1937 [3] was found to be 0.66; in the test with MDA-MB-231 [4], 0.438.

On to `CC(=O)c1c(C)cc2cccc(O)c2c1O` [Nepodin], for which the relative cell viability was 0.75 in the test with HCC1937 [1] and 0.797 with MDA-MB-231 [2].

As for `CC(=O)c1c(C)cc2cccc(O)c2c1O` [Nepodin] + COC(=O)c1ccc([C@H]2c3[nH]c4ccccc4c3C[C@H](C(=O)OC)N2C(=O)CCl)cc1 [RSL3], the results for the relative cell viability with HCC1937 [3] and in the test with MDA-MB-231 [4] were 0.404 and 0.56, respectively.

`C=C1C[C@]2(O)O[C@@]3(CC2=C(C)C)[C@@H](C)CC[C@@H]13` [Isocurcumenol] + COC(=O)c1ccc([C@H]2c3[nH]c4ccccc4c3C[C@H](C(=O)OC)N2C(=O)CCl)cc1 [RSL3]: the values for the relative cell viability in the test on HCC1937 [3] and with MDA-MB-231 [4] were 0.612 and 0.568, respectively.

Take `c1cc(-c2cnn3cc(-c4ccc(OCCN5CCCCC5)cc4)cnc23)ccn1` [Dorsomorphin dihydrochloride] + COC(=O)c1ccc([C@H]2c3[nH]c4ccccc4c3C[C@H](C(=O)OC)N2C(=O)CCl)cc1 [RSL3]: the relative cell viability was 0.111 in the test with HCC1937 [3] and 0.286 with MDA-MB-231 [4].

Consider `CC(c1cc2ccccc2s1)N(O)C(N)=O` (stereo not given) [Zileuton], for which the results for the relative cell viability in the test with HCC1937 [1] and with MDA-MB-231 [2] were 1.21 and 0.906, respectively.

Regarding `O=C(NC1CCN(CCCCC2(C(=O)NCC(F)(F)F)c3ccccc3-c3ccccc32)CC1)c1ccccc1-c1ccc(C(F)(F)F)cc1` [Lomitapide], the relative cell viability came to 0.293 in the test with HCC1937 [1] and 0.695 in the test with MDA-MB-231 [2].

Regarding `COCCNC(=O)Nc1ccc2nc(-c3cccs3)c(-c3cccs3)nc2c1` [Ac-CoA Synthase Inhibitor1] + COC(=O)c1ccc([C@H]2c3[nH]c4ccccc4c3C[C@H](C(=O)OC)N2C(=O)CCl)cc1 [RSL3], the figures for the relative cell viability with HCC1937 [3] and in the test on MDA-MB-231 [4] were 0.594 and 0.566, respectively.

For `O=P(O)(O)OC(CO)CO` [β-Glycerol phosphate disodium salt pentahydrate] + COC(=O)c1ccc([C@H]2c3[nH]c4ccccc4c3C[C@H](C(=O)OC)N2C(=O)CCl)cc1 [RSL3], the relative cell viability with HCC1937 [3] was 0.343; with MDA-MB-231 [4], 0.56.
